# Screening data: PubChem, The Scripps Research Institute Molecular Screening Center
# Hits are enriched below; roughly 2.3% of the tested compounds scored in any of these assays.
# M1 PAM = human M1 muscarinic receptor positive allosteric modulators, primary screen, CHO-K1 cells, Fluo-8 calcium fluorescence, 1536-well; activation, % at 3 µM; Muscarinic acetylcholine receptor M1 (Homo sapiens), P11229; CHO-K1 hM1, ACh EC20; 0% = ACh EC20, 100% = maximal ACh; 360,000 compounds, 0.088% hits; AID 588819, 2011; in the data active = activation above about 19%, passing the limit was not always enough
# Target sequence (P11229 whole entry, looked up): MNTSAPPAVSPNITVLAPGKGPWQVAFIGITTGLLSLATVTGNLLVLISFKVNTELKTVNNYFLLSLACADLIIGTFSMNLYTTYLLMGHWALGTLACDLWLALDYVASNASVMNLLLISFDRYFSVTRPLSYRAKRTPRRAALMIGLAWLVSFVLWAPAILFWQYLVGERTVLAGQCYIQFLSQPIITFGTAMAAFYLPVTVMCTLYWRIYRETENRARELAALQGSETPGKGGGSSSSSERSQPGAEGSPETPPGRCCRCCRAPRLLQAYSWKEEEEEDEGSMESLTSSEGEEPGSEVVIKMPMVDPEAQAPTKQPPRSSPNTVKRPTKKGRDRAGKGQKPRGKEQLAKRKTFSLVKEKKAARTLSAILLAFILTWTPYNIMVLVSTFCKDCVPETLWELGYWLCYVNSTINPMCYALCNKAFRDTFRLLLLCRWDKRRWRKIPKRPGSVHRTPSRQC
# M1 ag parental = counter-screen for M1 agonists: effect in parental CHO-K1 cells; activation, % at 3 µM; AID 602248, 2012; Fluo-8 calcium fluorescence; scaled to maximal ATP response, vehicle zero; 360,000 compounds, 0.48% hits; in the data active = activation above about 15%;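 also: untransfected CHO-K1 host cells lacking M1 receptor as counterscreen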
# M1 ag = human M1 muscarinic receptor agonists, primary screen, Fluo-8 calcium fluorescence, CHO-K1 cells, HTS. Muscarinic acetylcholine receptor M1 (Homo sapiens), P11229. CHO-K1 hM1, agonist mode; 0% DMSO, 100% acetylcholine EC100. activation, % at 3 µM. 360,000 compounds, 0.33% hits;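 active = activation above the run's mean compound activation plus 3 SD, cut at about 16% in these data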;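 also: peak over basal fluorescence ratio within a 140 s kinetic read after compound addition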
# CHRM1 antagonist = human M1 muscarinic receptor antagonists, primary screen, CHO-K1 cells, Fluo-8 calcium fluorescence, 1536-well; Muscarinic acetylcholine receptor M1 (Homo sapiens), P11229; AID 588852, 2011; inhibition, % at 3 µM; CHO-K1 hM1, ACh EC80 antagonist; 360,000 compounds, 1.3% hits;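 active = percent inhibition above its own plate's cutoff, namely the mean of that plate's compound wells plus 3 SD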;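 also: peak over basal fluorescence ratio during 140 s after agonist addition; 0% = ACh EC80 plus DMSO and 100% = DMSO alone without agonist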
# CHO-K1 Ca antag = nonselective inhibitor or artifact in parental CHO-K1 cells | inhibition, % at 3 µM | 360,000 compounds, 0.6% hits | ATP-induced calcium, Fluo-8 fluorescence;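 active = inhibition above a per-plate cutoff, the plate's mean sample inhibition plus 3 SD, cut at about 24% in these data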;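 also: 0% = DMSO plus EC80 ATP and 100% = DMSO alone without ATP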
# CHO-K1 Ca PAM = nonselective calcium activators in parental CHO-K1 cells, primary screen, counter-screen for M1 PAM project, cell-based, Fluo-8 calcium fluorescence, full deck, 1536-well | ATP EC20; 0% at ATP EC20, 100% at ATP max | activation, % at 3 µM | 360,000 compounds, 0.02% hits;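 active = activation above the run cutoff, the mean activation of all test compounds plus 3 SD, cut at about 40% in these data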;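 also: peak over basal fluorescence ratio in a 140 s read after ATP addition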
# Starred values were filed as active, the others as inactive.
SMILES,M1 PAM,M1 ag parental,M1 ag,CHRM1 antagonist,CHO-K1 Ca antag,CHO-K1 Ca PAM
COc1ccccc1-c1ccc2c(c1)C(C)(Cc1ccc(F)c(Cl)c1)C(=O)N2 (configuration not stated),8,1,-3,-16,-11,19
COCCNc1nc(NCc2ccc(C(C)C)cc2)c2sccc2n1,-11,6,-2,7,3,16
CC(=O)Nc1ccc(S(=O)(=O)N2CCC3(CC2)CC(=O)c2ccccc2O3)cc1,-15,2,-3,32*,9,-17
OC(CN1CCN(c2cccc(C(F)(F)F)c2)CC1)c1c[nH]c2ccccc12 (configuration not stated),-2,2,-3,12,30*,-7
OC1c2cc(Br)ccc2N=C2CCCN21 (configuration not stated),9,0,-7,-4,-5,0
Cc1ccc(S(=O)(=O)CCC(=O)N(Cc2nnc(-c3ccc(Cl)cc3)o2)C2CC2)cc1,-8,0,-9,14,1,-1
CN(C/C=C/c1ccccc1[N+](=O)[O-])Cc1ccccc1,-30,0,-10,55*,-6,-1
Cc1ccc(CNC(=O)c2cc3c(=O)n(C)c4ccccc4c3n2C)o1,0,2,-9,-3,24*,-14
CC(Oc1ccccc1)C(=O)N1CCN(c2ncccn2)CC1 (configuration not stated),14,0,-1,-10,-6,7
O=[N+]([O-])c1ccc(CS(=O)(=O)c2ccc(Cl)cc2)cc1,-2,0,-8,41*,-1,-10
CCN(CC)CC#CCC1(O)c2ccccc2-c2ccccc21,-24,1,-10,26*,-13,6
CC(C)=CCc1c(O)cc2oc3c(CC=C(C)C)c(O)c(O)c(CC=C(C)C)c3c(=O)c2c1O,-13,5,-1,17,25*,-7
CN(C)C(CNC(=O)c1ccc(Cl)c(S(=O)(=O)N2CCCCCC2)c1)c1ccccc1 (configuration not stated),-20,10,-4,52*,-10,2
COc1ccc(CN(CCC(c2ccc(F)cc2)C2CCOC(C)(C)C2)C(=O)c2ccco2)cc1 (configuration not stated),-24,5,-8,26*,2,5
COc1ccc(-c2[nH]ncc2CN(CCO)Cc2cccs2)c(F)c1,5,2,-6,-6,-6,13
CCOC(=O)Cc1nnc(NC(=O)CCc2ccccc2)s1,0,0,-4,1,-1,3
CN1C(=S)N(c2cccnc2)C(=O)/C1=C\c1ccc(N(C)C)cc1,-20,21*,39*,44*,12,4
Cc1cc(NC(=O)CSc2cc(Cl)ccc2Cl)n(-c2ccccc2)n1,-6,3,-8,1,25*,-4
Cc1cc(C)nc(-n2nc(C)cc2NC(=O)CN2CCCC2)n1,3,1,-5,-4,-5,18
CC(C)c1cc(=O)oc2c3c4c(cc12)CCCN4CCC3,-9,0,-8,1,-12,10
CCOC(=O)N(C)c1c(CC)nc2c(OCc3ccccc3)cccn12,9,-1,-8,-14,-3,5
CC(C)(C)n1nnnc1C(c1cccs1)N(Cc1ccccc1)Cc1ccco1 (configuration not stated),-2,0,-4,-1,-9,6
CCn1c(CNc2ccccc2Cl)nnc1SCCN1CCCCC1,-21,0,-4,51*,-9,13
O=C(Nc1ccccc1)c1cc(C2CCCN(C(=O)c3cccs3)C2)on1 (configuration not stated),1,0,-8,-8,24*,-9
CC(C)Nc1ccc(Nc2ccnc3cc4ccccc4cc23)cc1,-4,0,-7,-9,-7,5
SMILES,M1 PAM,M1 ag parental,M1 ag,CHRM1 antagonist,CHO-K1 Ca antag,CHO-K1 Ca PAM
Cc1ccccc1OCCCc1c(C)n[nH]c1C,-1,5,-7,0,0,6
CN1CCN(c2ccc(S(=O)(=O)N3CCCCC3)cc2NC(=O)CSCc2ccccc2)CC1,-3,-1,-6,8,-1,-4
COc1cccc(C(NC(C)=O)c2nc(-c3csc4ccccc34)cs2)c1 (configuration not stated),-6,1,-1,7,2,-11
CCC1CCCCN1CCCNC(=O)c1ccc2c(c1)N(Cc1c(F)cccc1Cl)C(=O)CS2 (configuration not stated),-22,0,-5,100*,-14,-10
CCOc1cccc(CN2CCC(Oc3ccc(C(=O)N4CCCC4)cc3)CC2)c1,-23,1,-5,49*,-11,3
O=C(NCCCN1CCOCC1)c1cccnc1SCc1ccccc1Cl,4,0,-10,-11,9,-8
OC(COC(c1ccc(F)cc1)c1ccc(F)cc1)CN1CCCC(C(F)(F)F)C1 (configuration not stated),4,-1,-2,-12,-10,-11
CCc1ccc(NC(=O)CC2C(=O)N(c3ccc(C)cc3)C(=O)N2C2CC2)cc1 (configuration not stated),12,1,-3,-17,-18,21
CN(C)C(CNC(=O)c1cc(Br)ccc1Cl)c1ccco1 (configuration not stated),-5,17*,-7,9,8,-12
N#C/C(=N\Nc1ccccc1)C(N)=S,16,6,6,-12,18,3
CC(C)NC1CCC(Nc2ccnc3cc(Cl)ccc23)CC1 (configuration not stated),-8,1,-9,1,-4,0
O=C(Nc1cc(F)c(Br)cc1F)c1ccc(Cl)cc1,-18,7,-3,39*,2,0
CCCC(=O)Nc1ccccc1-c1nnc(SC)[nH]c1=O,7,0,-1,1,28*,5
COc1ccccc1C(CNC(=O)CN1C(=O)NC(C)(c2ccc3ccccc3c2)C1=O)N1CCCC1 (configuration not stated),-27,1,-8,65*,-19,20
COC(=O)c1cc(S(=O)(=O)N2CCC(c3cc(OC)ccc3OC)C2)c[nH]1 (configuration not stated),-11,16*,5,23,10,-7
COc1cccc(Cl)c1NC(=O)N1CCN(c2ccnc3cc(Cl)ccc23)CC1,-17,7,-2,34*,-1,12
Cn1c(CN2CCCC(C(=O)c3ccc4c(c3)OCO4)C2)nc2ccccc21 (configuration not stated),-7,1,-12,-6,-2,9
C#CCN1C=CC(=O)[C@@H](OC(=O)Nc2ccc(C)cc2)[C@H]1c1ccccc1Br,18,2,4,-10,1,2
Cc1ccc2c(c1)[C@H]1[C@H](CO2)[C@H](c2ccccc2)[C@]2(C)C(=O)Nc3ccccc3C(=O)N12,-38,0,-9,86*,-9,-5
